PubChem BioAssay AID1159580 (chemical genetic matrix, 2015)
Where “and” joins values, the source holds several entries; their conditions need not be identical. Identical values can stand only once. The campaign covered roughly 5,500 compounds. About 2,000 (36%) were called active. Not shown: some 18% with an inconclusive outcome. Cut-off read from the data, not from the text of the source: active = normalized growth mostly below about 0.91 (no sharp cut-off); inconclusive = no clear call, values can overlap the other calls; inactive = mostly above about 0.92. This is one part of the list. Where a structure was tested more than once in an assay, its records may differ in their call.

Test: chemical genetic growth profiling, strain panel (AID 1159580);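 note: tested at 20 µM; growth read once vehicle control cultures reached saturation at 30 °C; 1 = growth at the plate median or of vehicle wells; lower values mean less growth of the strain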
Details: growth OD

## Fc1ccc(C(c2ccc(F)cc2)N2CCN(C/C=C/c3ccccc3)CC2)cc1
S. cerevisiae deletion strains, locus YJR075W, strain HOC1, stronger effect = lower value
  normalized growth: 0.952 (inactive)
S. cerevisiae deletion strains, locus YKL009W, strain mrt4, stronger effect = lower value
  normalized growth: 0.965 (inactive)
S. cerevisiae deletion strains, locus YKL068W, stronger effect = lower value
  normalized growth: 0.982 (inactive)
S. cerevisiae deletion strains, locus YKL085W, strain MDH1 (second series), stronger effect = lower value
  normalized growth: 0.974 (inactive)
S. cerevisiae deletion strains, locus YKL085W, strain MDH1, stronger effect = lower value
  normalized growth: 0.974 (inactive)
S. cerevisiae deletion strains, locus YKL160W, strain elf1, stronger effect = lower value
  normalized growth: 0.168 (active)
S. cerevisiae deletion strains, locus YKL190W, strain CNB1, stronger effect = lower value
  normalized growth: 0.974 (inactive)
S. cerevisiae deletion strains, locus YKR001C, strain vps1, stronger effect = lower value
  normalized growth: 0.972 (inactive)
S. cerevisiae deletion strains, locus YKR026C, strain gcn3, stronger effect = lower value
  normalized growth: 0.412 (active)
S. cerevisiae deletion strains, locus YKR091W, strain srl3, stronger effect = lower value
  normalized growth: 0.444 (active)
S. cerevisiae deletion strains, locus YLL001W, strain dnm1, stronger effect = lower value
  normalized growth: 0.293 (active)
S. cerevisiae deletion strains, locus YLL026W, stronger effect = lower value
  normalized growth: 0.257 (active)
S. cerevisiae deletion strains, locus YLL041C, strain sdh2, stronger effect = lower value
  normalized growth: 0.41 (active)
S. cerevisiae deletion strains, locus YLR027C, strain aat2, stronger effect = lower value
  normalized growth: 0.306 (active)
S. cerevisiae deletion strains, locus YLR039C, strain RIC1, stronger effect = lower value
  normalized growth: 1.36 [resistant] (active)
S. cerevisiae deletion strains, locus YLR058C, strain SHM2, stronger effect = lower value
  normalized growth: 0.981 (inactive)
S. cerevisiae deletion strains, locus YLR102C, strain apc9, stronger effect = lower value
  normalized growth: 0.988 (inactive)
S. cerevisiae deletion strains, locus YLR113W, strain HOG1, stronger effect = lower value
  normalized growth: 0.963 (inactive)
S. cerevisiae deletion strains, locus YLR221C, strain rsa3, stronger effect = lower value
  normalized growth: 0.18 (active)
S. cerevisiae deletion strains, locus YLR258W, strain gsy2, stronger effect = lower value
  normalized growth: 0.32 (active)
S. cerevisiae deletion strains, locus YLR262C, strain YPT6 (second series), stronger effect = lower value
  normalized growth: 0.749 (active)
S. cerevisiae deletion strains, locus YLR262C, strain YPT6, stronger effect = lower value
  normalized growth: 1.34 (inactive)
S. cerevisiae deletion strains, locus YLR268W, strain sec22, stronger effect = lower value
  normalized growth: 0.933 (inactive)
S. cerevisiae deletion strains, locus YLR320W, strain mms22, stronger effect = lower value
  normalized growth: 0.137 (active)
S. cerevisiae deletion strains, locus YLR330W, strain CHS5, stronger effect = lower value
  normalized growth: 0.988 (inactive)
S. cerevisiae deletion strains, locus YLR342W, strain FKS1 (second series), stronger effect = lower value
  normalized growth: 0.981 (inactive)
S. cerevisiae deletion strains, locus YLR342W, strain FKS1, stronger effect = lower value
  normalized growth: 0.25 (active)
S. cerevisiae deletion strains, locus YLR357W, strain rsc2, stronger effect = lower value
  normalized growth: 0.544 (active)
S. cerevisiae deletion strains, locus YLR370C, strain arc18, stronger effect = lower value
  normalized growth: 0.226 (active)
S. cerevisiae deletion strains, locus YLR371W, strain rom2, stronger effect = lower value
  normalized growth: 0.969 (inactive)
S. cerevisiae deletion strains, locus YLR384C, strain iki3, stronger effect = lower value
  normalized growth: 0.957 (inactive)
S. cerevisiae deletion strains, locus YLR418C, strain cdc73, stronger effect = lower value
  normalized growth: 0.993 (inactive)
S. cerevisiae deletion strains, locus YML016C, strain PPZ1, stronger effect = lower value
  normalized growth: 0.992 (inactive)
S. cerevisiae deletion strains, locus YML032C, strain rad52, stronger effect = lower value
  normalized growth: 0.948 (inactive)
S. cerevisiae deletion strains, locus YML120C, strain ndi1, stronger effect = lower value
  normalized growth: 0.24 (active)
S. cerevisiae deletion strains, locus YML124C, strain tub3, stronger effect = lower value
  normalized growth: 0.991 (inactive)
S. cerevisiae deletion strains, locus YMR058W, strain fet3, stronger effect = lower value
  normalized growth: 0.266 (active)
S. cerevisiae deletion strains, locus YMR078C, strain ctf18, stronger effect = lower value
  normalized growth: 0.966 (inactive)
S. cerevisiae deletion strains, locus YMR125W, strain sto1, stronger effect = lower value
  normalized growth: 0.17 (active)
S. cerevisiae deletion strains, locus YMR129W, stronger effect = lower value
  normalized growth: 0.222 (active)
S. cerevisiae deletion strains, locus YMR205C, strain PFK2, stronger effect = lower value
  normalized growth: 0.332 (active)
S. cerevisiae deletion strains, locus YMR223W, strain ubp8, stronger effect = lower value
  normalized growth: 0.988 (inactive)
S. cerevisiae deletion strains, locus YMR231W, strain pep5, stronger effect = lower value
  normalized growth: 0.794 (active)
S. cerevisiae deletion strains, locus YMR263W, strain SAP30, stronger effect = lower value
  normalized growth: 0.968 (inactive)
S. cerevisiae deletion strains, locus YMR307W, strain GAS1, stronger effect = lower value
  normalized growth: 1.28 (inactive) and 0.996 (inactive)
S. cerevisiae deletion strains, locus YNL067W, strain RPL9B, stronger effect = lower value
  normalized growth: 0.964 (inactive)
S. cerevisiae deletion strains, locus YNL071W, strain lat1, stronger effect = lower value
  normalized growth: 0.119 (active)
S. cerevisiae deletion strains, locus YNL128W, strain TEP1, stronger effect = lower value
  normalized growth: 0.969 (inactive)
S. cerevisiae deletion strains, locus YNL153C, strain GIM3, stronger effect = lower value
  normalized growth: 0.959 (inactive) and 0.788 (active)
S. cerevisiae deletion strains, locus YNL183C, strain NPR1, stronger effect = lower value
  normalized growth: 0.927 (inactive)
S. cerevisiae deletion strains, locus YNL197C, strain WHI3, stronger effect = lower value
  normalized growth: 1.08 (inactive)
S. cerevisiae deletion strains, locus YNL209W, strain ssb2, stronger effect = lower value
  normalized growth: 0.573 (active)
S. cerevisiae deletion strains, locus YNL233W, strain BNI4, stronger effect = lower value
  normalized growth: 0.981 (inactive)
S. cerevisiae deletion strains, locus YNL248C, strain rpa49, stronger effect = lower value
  normalized growth: 0.227 (active)
S. cerevisiae deletion strains, locus YNL250W, strain rad50, stronger effect = lower value
  normalized growth: 0.992 (inactive)
S. cerevisiae deletion strains, locus YNL271C, strain bni1, stronger effect = lower value
  normalized growth: 0.984 (inactive)
S. cerevisiae deletion strains, locus YNL298W, strain CLA4, stronger effect = lower value
  normalized growth: 0.99 (inactive)
S. cerevisiae deletion strains, locus YNL307C, strain MCK1, stronger effect = lower value
  normalized growth: 0.992 (inactive)
S. cerevisiae deletion strains, locus YNL322C, strain KRE1 (second series), stronger effect = lower value
  normalized growth: 0.244 (active)
S. cerevisiae deletion strains, locus YNL322C, strain KRE1, stronger effect = lower value
  normalized growth: 0.989 (inactive) and 0.962 (inactive)
S. cerevisiae deletion strains, locus YNR049C, strain mso1, stronger effect = lower value
  normalized growth: 0.334 (active)
S. cerevisiae deletion strains, locus YNR052C, strain pop2, stronger effect = lower value
  normalized growth: 0.933 (inactive)
S. cerevisiae deletion strains, locus YOL006C, strain TOP1, stronger effect = lower value
  normalized growth: 0.81 (inactive)
S. cerevisiae deletion strains, locus YOL012C, strain htz1
  normalized growth: 1.09 (inactive)
S. cerevisiae deletion strains, locus YOL147C, strain pex11, stronger effect = lower value
  normalized growth: 0.984 (inactive)
S. cerevisiae deletion strains, locus YOR001W, strain rrp6, stronger effect = lower value
  normalized growth: 0.314 (active)
S. cerevisiae deletion strains, locus YOR061W, strain CKA2, stronger effect = lower value
  normalized growth: 0.982 (inactive)
S. cerevisiae deletion strains, locus YOR069W, strain VPS5, stronger effect = lower value
  normalized growth: 0.995 (inactive)
S. cerevisiae deletion strains, locus YOR070C, strain gyp1, stronger effect = lower value
  normalized growth: 0.126 (active)
S. cerevisiae deletion strains, locus YOR080W, strain dia2, stronger effect = lower value
  normalized growth: 0.423 (active)
S. cerevisiae deletion strains, locus YOR083W, strain WHI5 (second series), stronger effect = lower value
  normalized growth: 1.05 (inactive)
S. cerevisiae deletion strains, locus YOR083W, strain WHI5, stronger effect = lower value
  normalized growth: 0.36 (active)
S. cerevisiae deletion strains, locus YOR106W, strain vam3, stronger effect = lower value
  normalized growth: 0.33 (active)
S. cerevisiae deletion strains, locus YOR136W, strain idh2, stronger effect = lower value
  normalized growth: 0.989 (inactive)
S. cerevisiae deletion strains, locus YOR144C, strain elg1, stronger effect = lower value
  normalized growth: 0.982 (inactive)
S. cerevisiae deletion strains, locus YOR184W, strain ser1, stronger effect = lower value
  normalized growth: 1.03 (inactive)
S. cerevisiae deletion strains, locus YOR231W, strain MKK1, stronger effect = lower value
  normalized growth: 1 (inactive)
S. cerevisiae deletion strains, locus YOR265W, strain rbl2, stronger effect = lower value
  normalized growth: 0.251 (active)
S. cerevisiae deletion strains, locus YOR270C, strain vph1, stronger effect = lower value
  normalized growth: 0.156 (active)
S. cerevisiae deletion strains, locus YOR290C, strain snf2, stronger effect = lower value
  normalized growth: 0.245 (active)
S. cerevisiae deletion strains, locus YOR316C, strain cot1, stronger effect = lower value
  normalized growth: 0.967 (inactive)
S. cerevisiae deletion strains, locus YPL051W, strain arl3, stronger effect = lower value
  normalized growth: 0.474 (active)
S. cerevisiae deletion strains, locus YPL055C, strain LGE1, stronger effect = lower value
  normalized growth: 0.96 (inactive)
S. cerevisiae deletion strains, locus YPL078C, strain atp4, stronger effect = lower value
  normalized growth: 0.316 (active)
S. cerevisiae deletion strains, locus YPL106C, strain sse1, stronger effect = lower value
  normalized growth: 0.223 (active)
S. cerevisiae deletion strains, locus YPL240C, strain hsp82, stronger effect = lower value
  normalized growth: 0.338 (active)
S. cerevisiae deletion strains, locus YPL241C, strain CIN2, stronger effect = lower value
  normalized growth: 0.981 (inactive)
S. cerevisiae deletion strains, locus YPL256C, strain CLN2, stronger effect = lower value
  normalized growth: 0.97 (inactive)
S. cerevisiae deletion strains, locus YPR119W, strain clb2, stronger effect = lower value
  normalized growth: 0.979 (inactive)
S. cerevisiae deletion strains, locus YPR141C, strain kar3, stronger effect = lower value
  normalized growth: 0.999 (inactive)
S. cerevisiae deletion strains, locus YPR163C, strain tif3, stronger effect = lower value
  normalized growth: 0.959 (inactive)
S. cerevisiae deletion strains, locus YPR167C, strain met16, stronger effect = lower value
  normalized growth: 0.964 (inactive)
S. cerevisiae deletion strains, strain wtn01, stronger effect = lower value
  normalized growth: 0.957 (inactive)
S. cerevisiae strains, strain wild type, stronger effect = lower value
  normalized growth: 0.984 (inactive)
